Assay outcomes deposited in PubChem by National Center for Advancing Translational Sciences (NCATS).
Sampled rows, rich in hits. Any-hit rate of the full collection: about 6.9%.
VDR inh: Inhibitors of the vitamin D receptor (VDR): qHTS; Potency, µM, for the others: max response, negative = inhibition, hits mostly inhibitors; Vitamin D3 receptor (Homo sapiens), P11473; 400,000 compounds, 0.93% hits; VDR-SRC2-3 peptide fluorescence polarization, 2 h; AID 504847, 2011; also: % is scaled to controls: 0 for no effect and ±100 for the full control effect
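Fluorescence polarization assay measuring small-molecule disruption of VDR binding to the coregulator peptide SRC2-3. Compounds were pin-transferred (23 nl) into the reagent mix and incubated 2 h at room temperature before reading.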
BAZ2B block: qHTS Assay for Inhibitors of BAZ2B. Bromodomain adjacent to zinc finger domain protein 2B (Homo sapiens), Q9UIF8. AlphaScreen BAZ2B-H3K14Ac peptide displacement. Potency, µM (highest dose often 114 µM), for the others: at the top dose activity change, negative = inhibition, usual class: inhibitors. 360,000 compounds, 4.4% hits; also: % is scaled to controls: 0 for no effect and ±100 for the full control effect; nearly all actives have a fitted effect of over 60% in size
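AlphaScreen displacement: compounds (up to 110uM) incubated 30 min at room temperature with a preformed 50 nM BAZ2B/50 nM biotinylated H3K14Ac peptide complex in PBS pH 7.4 with Tween-20. Donor and acceptor beads at 10 ug/mL final added, 20 min light-protected before reading.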
PLK1 PBD block: qHTS for Inhibitors of PLK1-PDB (polo-like kinase 1 - polo-box domain): Primary Screen; Serine/threonine-protein kinase PLK1 (Homo sapiens), P53350; Plk1 PBD binding of FITC phosphopeptide, fluorescence polarization; Potency, µM, without a hit: max response, negative = inhibition, usual class: inhibitors; 360,000 compounds, 2.8% hits; also: series mostly up to about 57 µM; % is scaled to controls: 0 for no effect and ±100 for the full control effect; nearly all actives have a fitted effect of over 65% in size
JMJD2A Tudor inh: qHTS Assay for Inhibitors of JMJD2A-Tudor Domain. AID 504339, 2011. Potency, µM (highest dose often 114 µM), for inactives: top-dose activity change, negative = inhibition, actives largely listed as inhibitors. AlphaScreen JMJD2A-Tudor / H3K4me3 peptide binding. Lysine-specific demethylase 4A (Homo sapiens), O75164. 390,000 compounds, 4.4% hits; also: % is scaled to controls: 0 for no effect and ±100 for the full control effect; nearly all actives have a fitted effect of over 50% in size
Target sequence (O75164 whole entry, looked up, the tested form may be a part): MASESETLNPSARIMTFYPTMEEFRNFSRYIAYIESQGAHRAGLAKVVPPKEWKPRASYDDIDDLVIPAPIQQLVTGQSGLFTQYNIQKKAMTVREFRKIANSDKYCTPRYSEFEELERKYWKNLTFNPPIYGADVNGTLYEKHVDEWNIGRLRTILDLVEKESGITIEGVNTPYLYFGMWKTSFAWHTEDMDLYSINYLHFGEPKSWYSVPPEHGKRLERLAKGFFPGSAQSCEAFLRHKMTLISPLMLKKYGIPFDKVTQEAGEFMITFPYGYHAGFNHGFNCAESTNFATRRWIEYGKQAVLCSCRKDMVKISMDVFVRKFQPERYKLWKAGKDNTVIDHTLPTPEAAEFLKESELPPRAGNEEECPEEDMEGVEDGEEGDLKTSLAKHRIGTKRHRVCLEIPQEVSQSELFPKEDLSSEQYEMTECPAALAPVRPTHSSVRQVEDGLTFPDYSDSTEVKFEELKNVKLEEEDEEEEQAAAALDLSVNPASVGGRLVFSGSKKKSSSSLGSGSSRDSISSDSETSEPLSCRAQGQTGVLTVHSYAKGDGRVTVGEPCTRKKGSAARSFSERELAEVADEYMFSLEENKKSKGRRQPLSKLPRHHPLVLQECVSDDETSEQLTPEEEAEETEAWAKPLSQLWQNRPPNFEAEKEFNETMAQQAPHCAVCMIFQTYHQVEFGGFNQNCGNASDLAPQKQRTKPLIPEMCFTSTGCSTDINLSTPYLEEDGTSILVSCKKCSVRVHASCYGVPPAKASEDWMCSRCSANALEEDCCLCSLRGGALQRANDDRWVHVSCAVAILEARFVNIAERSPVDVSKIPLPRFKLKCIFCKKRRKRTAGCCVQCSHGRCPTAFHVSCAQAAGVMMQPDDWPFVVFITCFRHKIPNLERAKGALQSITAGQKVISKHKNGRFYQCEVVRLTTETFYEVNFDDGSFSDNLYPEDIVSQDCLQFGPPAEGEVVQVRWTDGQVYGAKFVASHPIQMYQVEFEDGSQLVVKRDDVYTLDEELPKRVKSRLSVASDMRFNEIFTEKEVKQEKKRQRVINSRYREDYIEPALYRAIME
HP1b chromo inh: HTS for Inhibitors of HP1-beta Chromodomain Interactions with Methylated Histone Tails. Chromobox protein homolog 1 (Homo sapiens), P83916. AlphaScreen HP1-beta / biotin-H3K9me3 peptide binding. Potency, µM (titrated, usually from 114 µM), for inactives: at the highest dose activity change, negative = inhibition, hits mostly inhibitors. 390,000 compounds, 0.56% hits; also: nearly all actives have a fitted effect of over 70% in size
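HP1-beta protein (50 nM final) preincubated 30 min at room temperature with biotinylated H3(1-18)K9me3 peptide (50 nM) in PBS pH 7.4, 0.01% Tween-20, then compound added for 30 min. AlphaScreen streptavidin donor/nickel chelate acceptor beads (10 ug/mL final), 30 min dark, luminescence read.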
L3MBTL1 inh: qHTS Assay for the Inhibitors of L3MBTL1; AlphaScreen L3MBTL1–H3K9me1 peptide binding; 230,000 compounds, 0.66% hits; Potency, µM (titrated, usually from 57.1 µM), without a hit: top-dose activity, negative = inhibition, usual class: inhibitors; also: % is scaled to controls: 0 for no effect and ±100 for the full control effect; nearly all actives have a fitted effect of over 60% in size
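Displacement of a biotinylated histone H3(1-15) peptide monomethylated at Lys9 (75 nM) from L3MBTL1 (50 nM) was measured by AlphaScreen after a 30 min room-temperature compound incubation; cefsulodin titration served as intraplate control.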
Starred values were filed as active, the others as inactive; ? = inconclusive; . = no result given; [ ] = dose if it differs, or a comment. Calls follow the shape of the dose curve; as a rule, active = well fitted curve in the direction sought with a large enough effect; inconclusive = small, poorly fitted or top-dose-only effect, or another doubt; inactive = no such curve, though single readings can be large; an effect the other way counts as inactive or inconclusive. Potency is read from the fitted curve at half-maximal effect.

SMILES | VDR inh | BAZ2B block | PLK1 PBD block | JMJD2A Tudor inh | HP1b chromo inh | L3MBTL1 inh
CCCN1C(=O)c2ccccc2NC1c1ccc(OC)c(COc2ccc([N+](=O)[O-])cc2)c1 (stereo not drawn) | -23% | . | . | -23%[57.1 µM] | 3%[57 µM] | .
Cc1cc(=O)[nH]c(SCC(=O)NC(c2ccccc2)c2ccccc2)n1 | -10% | . | -13% | -3% | 19% | 7%
O=C(c1cccn1-c1nnc(N2CCCCC2)s1)N1CCN(c2ccccc2)CC1 | 7% | ? | . | -28% | 0% | .
Cc1[nH]c(=O)sc1C(=O)NCc1ccc([N+](=O)[O-])cc1 | . | . | -2% | . | . | .
CCC(C(=O)NCCc1ccccc1)n1nc(C)c2sc3ccccc3c2c1=O (stereo not drawn) | 7% | 4% | . | -12% | 18% | .
C=CCN1C=CC=C/C1=C1\SC(=S)N(C)C1=O | -26% | ? | -16% | -17% | ? | .
CCCCCc1cc(=O)oc2c(C(CCN3CCCC(C)C3)c3ccc(N(C)C)cc3)c(OC)cc(OC)c12 (stereo not drawn) | -2% | 11µM* | 1% | 25µM* | 25µM* | .
C=CCOc1ccccc1CN1CCSCC1 | -14% | 56µM* | -25% | 6.3µM* | ? | -4%
O=C1OC(c2ccc(F)cc2)=C/C1=C\c1ccc([N+](=O)[O-])o1 | . | 45µM* | . | . | . | .
CC(=O)Nc1cc(NC(C)=O)cc(C(=O)N2CCCC3CCCCC32)c1 (stereo not drawn) | -3% | 50µM* | -21% | 56µM* | ? | .
CCn1cc(/C=C(\NC(=O)c2ccccc2F)C(=O)N2CCN(C)CC2)c2ccccc21 | . | . | -1% | . | . | .
O=C(OCC(=O)N1CCCC1=O)c1nc(Cl)c(Cl)c(Cl)c1Cl | -8% | 71µM* | -10% | ? | -2% | .
Cc1ccccc1OCCCN1CCCC1 | 0% | -35% | -5% | 3.5µM* | -38% | -19%
O=C(CSc1n[nH]c(-c2ccco2)n1)Nc1ccccc1Cl | -13% | -6% | -6% | -15% | 31% | .
O=[N+]([O-])c1ccc2c(c1)-c1ccccc1C2=NO | -2% | . | -13% | ? | ? | .
Cc1ccc(S(=O)(=O)NC(=O)NN2CC3CCCC3C2)cc1 (stereo not drawn) | 10% | ? | -8% | 89µM* | 73% | .
Cc1cc2n(n1)SC(Nc1cc(Cl)ccc1Cl)N2 (stereo not drawn) | -18% | 2% | -27% | -32% | -4% | ?
CC(C)CC(=O)/C(=C/c1ccc(N(C)C)cc1)n1cncn1 | -6% | 2% | 11% | -8% | 26% | .
Cc1cc(/C=N/N2CCN(C)CC2)c(C)n1-c1ccc(Cl)cc1 | 18% | ? | -11% | 50µM* | ? | ?
O=C1CCc2cc([S+](=O)([O-])Nc3ccc(N[S+](=O)([O-])c4ccc5c(c4)CCC(=O)N5)cc3)ccc2N1 | . | . | . | -6% | . | .
O=C(COC(=O)Cn1nnc2ccccc21)Nc1ccccc1Br | ? | 14% | 30µM* | ? | 11% | -5%
COc1ccccc1/C=C1\SC(=S)N(C(C(=O)O)c2ccccc2)C1=O (stereo not drawn) | -2% | -36% | 24µM* | 3%[11.4 µM] | 28% | -9%
COc1ccc(S(=O)(=O)n2nc(-c3ccco3)nc2NCc2ccc(N(C)C)cc2)cc1 | -3% | 25µM* | . | 13µM* | -26% | .
COc1ccccc1CNS(=O)(=O)c1cc(C)ccc1OC | -19% | 8% | -2% | -8% | 36% | 4%
